Experimental data from PMC13541613, “GHT-SELEX demonstrates unexpectedly high intrinsic sequence specificity and complex DNA binding of many human transcription factors”.

What was measured:
Experiment in all cases: HT-SELEX; 20 mM HEPES pH 7, 140 mM KCl, 5 mM NaCl, 1 mM K2HPO4, 2 mM MgSO4, 100 uM EGTA, ZnSO4, 0.1% Tween20; room temperature, 1 h; high values mean tight binding
Conditions in all cases: protein: ivt; tags: eGFP (N-terminal); dsDNA, one strand shown
ZNF721 full-length = ZNF721 full-length (Homo sapiens, UniProt Q8TF20-2 1-923)
ZNF721 full-length, sequence (Q8TF20 other isoform, or with tags, fused parts or gaps): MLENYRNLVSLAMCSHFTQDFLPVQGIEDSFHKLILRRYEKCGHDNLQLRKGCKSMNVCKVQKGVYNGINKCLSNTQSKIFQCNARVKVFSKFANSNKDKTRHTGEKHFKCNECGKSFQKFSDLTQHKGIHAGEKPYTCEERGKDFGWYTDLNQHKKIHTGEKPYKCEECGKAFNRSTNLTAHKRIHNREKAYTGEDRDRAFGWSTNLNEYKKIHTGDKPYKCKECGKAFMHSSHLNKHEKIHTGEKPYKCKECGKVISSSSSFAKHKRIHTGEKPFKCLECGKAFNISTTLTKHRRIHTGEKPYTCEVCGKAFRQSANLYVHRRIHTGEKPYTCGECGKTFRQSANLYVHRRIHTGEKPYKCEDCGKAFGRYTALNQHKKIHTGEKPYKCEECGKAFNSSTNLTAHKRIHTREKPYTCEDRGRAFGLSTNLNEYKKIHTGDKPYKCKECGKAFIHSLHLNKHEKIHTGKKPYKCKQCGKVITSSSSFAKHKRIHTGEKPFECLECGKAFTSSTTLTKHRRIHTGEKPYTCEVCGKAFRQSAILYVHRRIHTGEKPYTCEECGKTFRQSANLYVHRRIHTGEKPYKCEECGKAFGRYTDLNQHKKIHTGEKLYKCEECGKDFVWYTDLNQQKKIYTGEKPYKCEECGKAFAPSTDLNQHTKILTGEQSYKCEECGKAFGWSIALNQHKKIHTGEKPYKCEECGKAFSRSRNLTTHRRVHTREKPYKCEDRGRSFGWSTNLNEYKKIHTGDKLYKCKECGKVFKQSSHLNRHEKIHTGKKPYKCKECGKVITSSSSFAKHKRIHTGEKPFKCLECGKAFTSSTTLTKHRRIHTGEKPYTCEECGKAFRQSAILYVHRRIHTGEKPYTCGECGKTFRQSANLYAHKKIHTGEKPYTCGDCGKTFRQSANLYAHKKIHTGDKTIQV
Method in brief: (§1)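 Tagged transcription factor, expressed in HEK293 lysate or cell-free extract as a full-length protein or DNA-binding-domain fragment, was held on beads. It bound a randomized 40-base DNA library during 1 h at room temperature in low-stringency HEPES/KCl buffer with Tween20. Eluted DNA went through successive PCR cycles and Illumina sequencing of ~3 million 60 bp reads per sample. A higher relative k-mer count in the selected reads denotes tighter binding.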

ZNF721 DBD1 = ZNF721 DBD1 (Homo sapiens, UniProt Q8TF20-2 29-461)
ZNF721 DBD1, sequence (Q8TF20 17-449): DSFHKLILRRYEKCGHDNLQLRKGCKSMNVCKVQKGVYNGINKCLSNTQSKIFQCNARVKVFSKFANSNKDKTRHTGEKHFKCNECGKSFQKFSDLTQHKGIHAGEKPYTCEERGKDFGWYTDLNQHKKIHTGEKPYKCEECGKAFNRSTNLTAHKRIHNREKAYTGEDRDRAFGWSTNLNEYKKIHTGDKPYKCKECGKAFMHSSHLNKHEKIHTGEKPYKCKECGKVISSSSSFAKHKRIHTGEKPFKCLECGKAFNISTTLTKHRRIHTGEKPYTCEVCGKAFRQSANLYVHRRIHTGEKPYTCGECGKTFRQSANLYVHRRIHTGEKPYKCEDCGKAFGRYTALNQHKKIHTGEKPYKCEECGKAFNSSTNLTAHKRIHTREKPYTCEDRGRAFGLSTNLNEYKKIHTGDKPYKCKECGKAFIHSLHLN
Method in brief: as §1

ZNF721 DBD2 = ZNF721 DBD2 (Homo sapiens, UniProt Q8TF20-2 395-923)
ZNF721 DBD2, sequence (Q8TF20 383-911): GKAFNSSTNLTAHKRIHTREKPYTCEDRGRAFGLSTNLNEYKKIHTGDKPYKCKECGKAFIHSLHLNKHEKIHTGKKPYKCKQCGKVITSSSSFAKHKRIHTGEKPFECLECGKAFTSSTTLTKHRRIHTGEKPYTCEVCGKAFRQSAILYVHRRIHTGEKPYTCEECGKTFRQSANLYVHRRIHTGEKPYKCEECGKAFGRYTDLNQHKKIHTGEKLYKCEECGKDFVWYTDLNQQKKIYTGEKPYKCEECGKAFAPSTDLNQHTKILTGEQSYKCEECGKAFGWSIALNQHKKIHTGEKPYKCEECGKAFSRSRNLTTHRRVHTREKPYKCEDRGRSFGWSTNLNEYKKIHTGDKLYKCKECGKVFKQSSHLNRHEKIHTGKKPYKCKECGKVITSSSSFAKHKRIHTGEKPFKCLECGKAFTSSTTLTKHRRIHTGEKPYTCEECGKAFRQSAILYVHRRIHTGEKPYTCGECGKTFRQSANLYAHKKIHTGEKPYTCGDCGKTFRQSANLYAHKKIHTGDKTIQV
Method in brief: as §1

Sequence | binding signal (ZNF721 full-length) [relative 10-mer count] | binding signal (ZNF721 DBD1) [relative 10-mer count] | binding signal (ZNF721 DBD2) [relative 10-mer count]
AAAGCAGCCC | 0.134 | 0.00225 | 0.133
CGCCACCACC | 0.108 | 0.00468 | 0.00384
CCATCCCCCC | 0.155 | 0.00592 | 0.0036
CCCCAACCCC | 0.283 | 0.0104 | 0.00288
CGCTTTTTTC | 0.258 | 0.0622 | 0.0303
CGCACCCCCC | 0.118 | 0.00463 | 0.00276
GCCCCACCGC | 0.104 | 0.00271 | 0.00407
CCCCTCCCCA | 0.188 | 0.00734 | 0.00455
CCCACGCCCC | 0.233 | 0.00729 | 0.00384
CCCGCCCCCA | 0.153 | 0.00706 | 0.00132
CCACCCCCGC | 0.203 | 0.0072 | 0.00264
ACCCTCCACC | 0.127 | 0.00482 | 0.00707
CCCCACCAAC | 0.136 | 0.00638 | 0.00791
CCACCACACC | 0.148 | 0.00537 | 0.00587
CGTCCCCCAC | 0.104 | 0.00468 | 0.00407
AGGGTGGGGG | 0.202 | 0.0102 | 0.00563
AAAGGCATAC | 0.129 | 0.00142 | 0.123
CCGCCCGCCC | 0.136 | 0.00495 | 0.00192
CCACCCTCAC | 0.103 | 0.00427 | 0.00791
GGGGGGGGGA | 0.116 | 0.00486 | 0.00192
CGTCCCCCCC | 0.126 | 0.00619 | 0.00108
CGCCCCCCGC | 0.12 | 0.00472 | 0.00384
CACCCACCCA | 0.192 | 0.00835 | 0.00503

Sequence | binding signal (ZNF721 full-length) [relative 10-mer count] | binding signal (ZNF721 DBD1) [relative 10-mer count] | binding signal (ZNF721 DBD2) [relative 10-mer count]
GGAGGGGGGA | 0.131 | 0.00601 | 0.00336
AGCGTCTCCT | 0.109 | 0.0353 | 0.194
CCCAAAAAAA | 0.149 | 0.0067 | 0.0681
CCCCGCCCTC | 0.146 | 0.00601 | 0.00216
AAGAAAAAAG | 0.166 | 0.0407 | 0.0319
CCACGCCCAC | 0.102 | 0.00514 | 0.00431
CCCCGCTCCC | 0.139 | 0.0044 | 0.00108
GCCCCCTCCC | 0.134 | 0.00633 | 0.00384
CCCCCGCCCG | 0.109 | 0.00372 | 0.00192
ACCTCCCCCC | 0.151 | 0.00578 | 0.00216
CCCTCCCCAC | 0.217 | 0.00977 | 0.00863
AAAGCAGCAC | 0.125 | 0.00583 | 0.126
CCTCCCACCA | 0.115 | 0.00784 | 0.00491
GCTTCTTTCC | 0.103 | 0.0866 | 0.00156
CACCGCCCCC | 0.171 | 0.00803 | 0.003
AGCGTATCCT | 0.146 | 0.0287 | 0.192
CTCCCCGCCC | 0.131 | 0.00583 | 0.00372
CCCCCCCCGC | 0.151 | 0.00399 | 0.0024
CCCCCACTCC | 0.14 | 0.00665 | 0.00288
ACCCACCCGC | 0.102 | 0.00316 | 0.00276
CCCCCCGCCC | 0.28 | 0.0116 | 0.00336
AAAAAAGCAG | 0.862 | 0.0227 | 0.588
ACCCACACCC | 0.108 | 0.00527 | 0.00527
